# Test results as given in PubChem BioAssay (NCATS).
# Records with an inconclusive call do not appear. Entries that show only a call come without a potency. Active and inactive are the calls of the source. The call rests on the fitted dose curve; in most records, active means well fitted inhibition curve with a large enough effect; inconclusive means small, poorly fitted or top-dose-only effect; inactive means no such curve, though single readings can be large or run the other way.
# Tested on: Zika virus NS2B-NS3 protease (unlinked complex)
# Experiment: Primary screen GU Rhodamine qHTS for Zika virus inhibitors: Unlinked NS2B-NS3 protease assay (AID 1347159); further: nearly all actives have a fitted effect of over 60% in size
# Conditions: Recombinant ZIKV NS2B-NS3 protease, Rhodamine110 substrate fluorescence; series mostly up to 107 µM
# Source text: Avindra Nath, Ph.D., National Institute of Neurological Disorders and Stroke (NINDS), Bethesda, MD
# Radhakrishnan Padmanabhan, Ph.D., Georgetown University (GU), Washington D.C.
# Zika Virus causes congenital defects, including microcephaly and is associated with Guillain-Barre syndrome, eningoencephalitis and myelitis in infected adult. […] Using a target-based approach, we hope to establish a screening paradigm to uncover novel, cell-active NS2B-NS3 protease (Zika Virus) specific inhibitors from NCATS' collection of small molecules using qHTS.
# Four assay panel was created to identify potential Zika Virus inhibitors. Namely, (1) GU unlinked NS2B-NS3 AMC tagged protease qHTS, (2) GU unlinked NS2B-NS3 Rhodamine tagged protease qHTS, (3) NINDS linked NS2B-NS3 AMC tagged protease qHTS, (4) NINDS linked NS2B-NS3 Rhodamine tagged protease qHTS. Active compounds were re-acquired and re-screened to confirm inhibition. Inhibitors were further screened against various confirmatory and counterscreens in dose response format.
# Early Translation Branch (ETB)
# National Center for Advancing Translational Sciences (NCATS), Rockville, MD
# National Institute of Health (NIH), Bethesda, Maryland
# Padmanabhan lab provided the NS2B hydrophilic domain and NS3 protease domain in a noncovalent complex used for the unlinked assay. Control compound aprotinin is obtained from Thermo Scientific (#78432; Waltham, Massachusetts). Rhodamine110 substrate ([N-Cbz]-Nle-Lys-Arg-Arg-Rhod110-Arg-Arg-Lys-Nle-[N-Cbz]) was purchased from either Genscript or Bachem.
# 1536-well Protease (Rhodamine110 Substrate) Assay:
# Briefly, 3 microL of enzyme (25 nM final concentration), in assay buffer (10 mM Tris-HCl pH 8.0 with 0.01% Tween 20) were dispensed into a 1,536-well solid-bottom black plate (Greiner Bio One, Monroe, NC). Twenty-three nL of compounds (final concentration range 7.28 nM to 114 microM) or control Aprotinin (final concentration range 3.47 nM to 114 microM) were transferred via Wako Pin-tool (Wako Automation, Richmond, VA). Samples were incubated (room temperature, protected from light) for 15 minutes followed by a 1 microL Rhodamine110 substrate addition (1.5 microM final concentration). Plates were then immediately read on a ViewLux High-throughput CCD imager (PerkinElmer, Waltham, MA) equipped with FITC fluorescence optics (480(20) nm excitation, 540(25) nm emission), then incubated (room temperature, protected from light) for 15 minutes (~15% conversion). The change in fluorescence intensity over the 15-minute reaction period was normalized against no-inhibitor and no-enzyme controls and the resulting percent inhibition data were fitted to a 4-parameter Hill equation. Aprotinin was used as intraplate control.
# Potency means the concentration at half of the fitted maximal effect.
row,Compound,Potency
1,CO[C@H]1O[C@@H]2O[C@]3(C)CC[C@H]4[C@H](C)CC[C@@H]([C@H]1C)[C@@]24OO3,inactive
2,Cc1ncc(CCCN(C)C)cc1Nc1ncc2c(n1)-c1ccc(C(F)(F)F)cc1NC(=S)C2,inactive
3,CC1CCCCN1S(=O)(=O)c1ccc(N2CCCC2=O)cc1 (stereo not given),inactive
4,CCCC1(c2ccccc2)NC(=O)N(CC(=O)N(C)Cc2c(F)cccc2Cl)C1=O (stereo not given),inactive
5,CC12CCC3c4ccc(OC5OC(C(=O)O)C(O)C(O)C5O)cc4CCC3C1CCC2O (stereo not given),inactive
6,C[C@@H]1CC[C@@]2(OC1)O[C@H]1C[C@H]3[C@@H]4CC=C5C[C@@H](O)CC[C@]5(C)[C@H]4CC[C@]3(C)[C@H]1[C@@H]2C,inactive
7,CC[C@H](CO)Nc1nc(NCc2ccc(-c3ccccn3)cc2)c2ncn(C(C)C)c2n1,inactive
8,Cc1cc(Nc2nc(NC(C)c3ncc(F)cn3)ncc2Cl)n[nH]1 (stereo not given),inactive
9,CC[C@@](C)(Nc1ccnc(-c2c[nH]c3ncccc23)n1)C(=O)NCC(F)(F)F,inactive
10,NC(=O)c1cnc(NCCc2ccc(O)c(Cl)c2)nc1NCc1ccccc1,inactive
11,NC(=O)[C@H]1CCS[C@@H]2C[C@]3(CCCN3C(=O)Cc3ccc(NC(=O)COc4ccc(Cl)cc4Cl)cc3)C(=O)N12,inactive
12,COC(=O)N(C)c1c(N)nc(-c2nn(Cc3ccccc3F)c3ncccc23)nc1N,inactive
13,O=C(O)C(O[C@@H]1O[C@H](CO[C@@H]2O[C@H](CO)[C@@H](O)[C@H](O)[C@H]2O)[C@@H](O)[C@H](O)[C@H]1O)c1ccccc1 (stereo not given in full),inactive
14,CN1C2CCC1CC(OC(=O)[C@H](CO)c1ccccc1)C2 (stereo not given in full),inactive
15,Nc1nc(-n2cc(C(=O)O)c(=O)c3cc(F)c(N4CC(O)C4)c(Cl)c32)c(F)cc1F,inactive
16,O=C(Nc1c(-c2cccs2)nc2ccccn12)c1ccc(Cl)cc1,inactive
17,NC[C@@](O)(c1ccc(Cl)cc1)c1ccc(-c2cn[nH]c2)cc1,inactive
18,C=C[C@H]1C(O[C@@H]2O[C@H](CO)[C@@H](O)[C@H](O)[C@H]2O)OC=C2C(=O)N3CCc4c([nH]c5ccccc45)[C@H]3C[C@H]21 (stereo not given in full),inactive
19,C/C(=C\CCC(C)CCO)C(=O)O[C@@H]1[C@@H](O)[C@H](OC2OC=C(C(=O)O)C3CCC(C)(O)C23)O[C@H](CO)[C@H]1O (stereo not given in full),35.5 µM (active)
20,CC(C)CNCc1ccc(-c2ccccc2S(=O)(=O)N2CCCC2)cc1,inactive

row,Compound,Potency
1,CC(=O)O[C@@H](CO[C@@H]1O[C@H](CO)[C@H](O)[C@H](O)[C@H]1O)[C@]1(C)C=C2CC[C@@H]3C(C)(C)[C@@H](O)CC[C@@]3(C)[C@@H]2CC1,inactive
2,COc1cc(C2Oc3c(OC)cc(CCCO)cc3C2CO)ccc1O[C@H]1O[C@H](C)[C@@H](O)[C@H](O)[C@@H]1O (stereo not given in full),inactive
3,CC(C)c1cc2c(c(O)c1O)[C@@]13CCCC(C)(C)[C@@H]1[C@H](OC3=O)C2=O,8.91 µM (active)
4,OC/C=C/c1ccc(O[C@@H]2O[C@H](CO)[C@@H](O)[C@H](O)[C@H]2O)cc1,inactive
5,CC(C)=CCC[C@](C)(O[C@@H]1O[C@H](CO[C@@H]2O[C@H](CO)[C@@H](O)[C@H](O)[C@H]2O)[C@@H](O)[C@H](O)[C@H]1O)C1CC[C@]2(C)[C@@H]1[C@H](O)CC1[C@@]3(C)CC[C@H](O[C@@H]4O[C@H](CO)[C@@H](O)[C@H](O)[C@H]4O[C@@H]4O[C@H](CO)[C@@H](O)[C@H](O)[C@H]4O)C(C)(C)[C@@H]3CC[C@]12C (stereo not given in full),inactive
6,Cc1cc(C)cc(C(=O)NOCCCCCC(=O)NO)c1,inactive
7,CC(=O)OC1C[C@@]2(C)[C@@H](CC[C@@H](C)[C@]23Cc2c(O)cc4c(c2O3)CNC4=O)C(C)(C)[C@@H]1O (stereo not given in full),inactive
8,O=C1CCC(c2ccccc2)(C2CCN(Cc3ccc(I)cc3)CC2)C(=O)N1 (stereo not given),inactive
9,O=C(CCCCN1CCOCC1)Nc1ccc(-c2cccnc2)cc1,inactive
10,CCOC(=O)C(CCc1ccccc1)NC(C)C(=O)N1C(=O)N(C)CC1C(=O)O (stereo not given),inactive
11,Cc1c2cc(c(C(=O)O)c1C)OC1OC(C(O)C(O)C1O)C(O)C(O)C1OC(O2)C(O)C(O)C1O (stereo not given),inactive
12,C=CC1(C)C=C2CCC3C(C)(C)C(O[C@@H]4O[C@@H](CO)[C@H](O)[C@H]4O)CCC3(C)C2CC1O[C@@H]1O[C@H](C)[C@H](O)[C@H](O)[C@H]1O (stereo not given in full),inactive
13,CCO[C@@H]1OC(=O)C[C@@H]1NC(=O)[C@@H]1CCCN1C(=O)[C@@H](NC(=O)c1ccc(N)c(Cl)c1)C(C)(C)C,inactive
14,CS(=O)(=O)N(CC(=O)NCC1CC1)c1cc(C(F)(F)F)ccc1Cl,inactive
15,CC(=O)c1ccc2c(c1)C(O)C(C(C)(C)O)O2 (stereo not given),inactive
16,CC[C@@H](N)CNc1ccnc(-c2cc(-c3cnn(C)c3)ccc2O)n1,inactive
17,COc1cc2occc2c(O[C@@H]2O[C@H](CO)[C@@H](O)[C@H](O)[C@H]2O)c1CCC(=O)O,inactive
18,COc1ccc(-c2c(-c3cc(C(=O)O)ccn3)ncn2C)cc1,inactive
19,OC[C@H]1O[C@@H](Oc2cc(O)c3c(c2)O[C@@H](c2ccc(O)cc2)[C@H](O)C3)[C@H](O)[C@@H](O)[C@@H]1O,inactive
20,Oc1ccc2nc(CN3CCC(Cc4ccccc4F)CC3)[nH]c2c1,inactive
